Measurements from PubChem BioAssay AID1347426 (Functional Genomics Laboratory (NCATS/FGL), 2020).
The whole screen tested about 31,000 sequences, of which about 1,400 (4.5%) were called active.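 How the source made its calls: active means median seed-adjusted z-score above 1 or below -1; inactive means the rest.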 This excerpt belongs to a sample that is enriched for actives.

Test: Novel Modifiers of Survival Motor Neuron (SMN) Protein: Gene Identification via Genome-wide siRNA Screen;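 further: luminescence tracks full-length SMN protein made from the SMN2 reporter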
Details: HEK293T SMN2-luciferase reporter, siRNA knockdown, 72 h; actives lie on both sides
Summary of the method: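 Each of three siRNAs per gene is reverse-transfected (1 pmol) into reporter HEK293T cells whose luciferase output tracks SMN protein level. After 72 h culture, ONE-Glo luminescence is control-normalized, log10-transformed and MAD-standardized; Common Seed Analysis deprioritizes seed-driven hits.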

Row | Sequence | median seed-adjusted z-score
1 | GGACCUUGUUAACAGUGGATT against APOBEC1 | -0.323 (inactive)
2 | GAAUAUUCUCGAUUUAAUATT against PPP1R3D | 0 (inactive)
3 | GCAUGCCCAUGAACAAAAATT against B3GNT1 | 0.0931 (inactive)
4 | GGAUUUCUCAUGGAAGUUUTT against CUTC | -0.377 (inactive)
5 | GGUUUGAAAUUCUAACAAATT against TXNDC6 | 0.156 (inactive)
6 | GGAGAAUGGUUCGACUGUUTT against CKAP5 | -1.87 (active)
7 | CAUUCCCUGUUGUAAUCAATT against MDH1 | -0.154 (inactive)
8 | CAAUGUCCAGGGUAUCAUUTT against HAO2 | 0.039 (inactive)
9 | GAGAUAACAUCAGUAGAAATT against FGF10 | 0 (inactive)
10 | CUAACGAAGAUUCACCCAATT against ASPN | -0.0432 (inactive)
11 | GAGUUAUACGAUCCAUGUATT against TXNL4A | -0.42 (inactive)
12 | GACUCCCAUUUGAGACUUUTT against ZMAT1 | -0.123 (inactive)
13 | GAUACAUGAAGGUAUACAATT against POLR3G | -0.485 (inactive)
14 | CUGGAACAGUGUACCCAAATT against CD2AP | 0.113 (inactive)
15 | GAGAAGACCUUUAUACGAATT against XPOT | 0.366 (inactive)
16 | GGAACACCUUUAGUCAUGATT against ZNF790 | 0.245 (inactive)
17 | GAAUCCGGAUGAGUACUAUTT against PHF17 | 1.01 (active)
18 | UCAUCAAUGCUACUGGUUATT against TM7SF2 | -0.674 (inactive)
19 | GCCUUAAGGAUGAAGAUAATT against FOXR2 | 0.593 (inactive)
20 | GAAUUAUGCUACUCGAGAATT against EIF3A | -0.689 (inactive)
21 | GAAACAUCAUUUUUGCGAATT against THBS4 | -0.28 (inactive)
22 | GGGUUACAGCUAAAAUUGUTT against OC90 | 0.216 (inactive)
23 | GGACUACAGUAUACAUUGUTT against PCDH24 | 0.345 (inactive)

Row | Sequence | median seed-adjusted z-score
24 | CAACUGUUCCAACAACAAUTT against HAVCR1 | -0.306 (inactive)
25 | GAGCUGAGCUGUCGAUAUATT against SUPT6H | -2.54 (active)
26 | GAAUUCAGAUGCGAGUAAATT against RFX6 | 0.119 (inactive)
27 | CAUGCAGCCUUAAGCCUCATT against ILKAP | 0 (inactive)
28 | CAGUCUUGAUUCCACUGAATT against PCDHA3 | 0.311 (inactive)
29 | GGAUUUAUCAGAACCUUUATT against SLC25A15 | -0.0116 (inactive)
30 | GACUAGUUUUGAUCAGGAATT against ZBTB5 | 0.314 (inactive)
31 | GGGAGUGACAUAUCCAAGATT against CCL26 | -0.01 (inactive)
32 | UCAUAAACUUGGAUAAGCATT against NRIP3 | -0.699 (inactive)
33 | GGACAUUUCAUGAGUCAUUTT against 8-Mar | -0.106 (inactive)
34 | CAGCUAUAAUCGUUUAUGATT against RAB22A | 0.321 (inactive)
35 | CGGAUUAUCUUCUAUCUAUTT against SLC6A14 | 0 (inactive)
36 | CGCAACUCUUUACACCGUATT against SAMHD1 | -1.33 (active)
37 | CCAUUAUUGCUGCCCGGAATT against PGM5 | -0.0543 (inactive)
38 | CCAUGACUGUCAAUCGUCATT against GFM1 | -0.0641 (inactive)
39 | GGGAUUAUCUUGCUUCCAATT against LPCAT2 | 0 (inactive)
40 | CAGUUGCCUAUAUCCUAUATT against TDRKH | -0.434 (inactive)
41 | GAAACCCGGUGAAAAGAAATT against VARS2 | 0.288 (inactive)
42 | CAGCGGAUGUGUUCAGUCUTT against PKMYT1 | 0.65 (inactive)
43 | GCUCGGUGGUUGAUAAUCATT against SLC22A10 | -0.0897 (inactive)
44 | GUAUGUCGGGUAUACCGUUTT against RAD54L2 | -0.0646 (inactive)
45 | GAUUGUCUCUUUAGUGGAATT against TGDS | -0.196 (inactive)
46 | GGUCGAAGUGUACCCAGUATT against USP11 | -0.0327 (inactive)

Row | Sequence | median seed-adjusted z-score
47 | GGGUGGACGUGGAUACUUATT against NFE2L1 | 0.689 (inactive)
48 | CAGAGUCUUUCAUUCGAAUTT against SPATA5 | -1.04 (active)
49 | GAACUUAUAAGUGCAGCAATT against ZNF547 | 0.099 (inactive)
50 | GCAGAUCCAUCAACUACGATT against UBR4 | 0.602 (inactive)
51 | CAACUUUCAGAUCAGUGAATT against ARD1A | -1.05 (active)
52 | CAAUAGGAUUAUCAUGAGATT against MRS2 | 1.38 (active)
53 | UCCUAAAUGUGACCCGGUATT against ZMYND19 | 0.369 (inactive)
54 | CCCUCGAAUUCGCAUAGAATT against DIS3 | 0.266 (inactive)
55 | CAUGUUAAUUGUUAAGGAUTT against WFDC8 | 0.0427 (inactive)
56 | CAGGUGAUGUGAUAUCAUATT against VGLL2 | -0.0234 (inactive)
57 | CCUUUAUGCCUGAUCCUCATT against SULT1C3 | -0.731 (inactive)
58 | GGGCUGCAAGUGGAAUUCATT against NR1H3 | 0.426 (inactive)
59 | CAGCAAACCUUUGACCAGATT against U2AF2 | 2.14 (active)
60 | CAGUUUAUCUCAGACAUCUTT against CD9 | -1.02 (active)
61 | UCGAUAUUCUAAGAUCACATT against UBE2D3 | 1.62 (active)
62 | AGCCGACAGUGGUGCACUATT against PLA2G15 | 0 (inactive)
63 | CAGAAGACCUGGUGCCCUATT against SPI1 | 0.384 (inactive)
64 | GCAGACAAGUCAACCGUGATT against FRK | -0.14 (inactive)
65 | CAAUGGAACUUUAGAUUAUTT against PCDHA11 | 0.582 (inactive)
66 | CCUCAACUCUUAUAUUACATT against ZNF595 | 0.102 (inactive)
67 | GGAGAUAUUUUUGACGGAATT against ZFHX3 | 0.045 (inactive)
68 | GCCGGUGCUUUAUCUCAUUTT against GPR87 | 0.237 (inactive)
69 | GCAAGUCGUGAAACUAUAATT against YEATS4 | 0.905 (inactive)
